Measured values: the supplement of paper PMC3334620
The full ranking holds about 33,000 sequences; the median of “E-score (-0.5 to 0.5)” is about -0.012, and the highest 2% start at about 0.27. The sample holds the highest values, similar sequences and a random draw of the others, so the mix is not that of the screen.

molecular target: T1, Vhr1 (UniProt P40522); assay: PBM E-score (8-mer binding enrichment) (E-score (-0.5 to 0.5)); higher = stronger / more preferred TF binding; conditions: protein concentration: 200 nM; construct: GST-full length
T1 sequence: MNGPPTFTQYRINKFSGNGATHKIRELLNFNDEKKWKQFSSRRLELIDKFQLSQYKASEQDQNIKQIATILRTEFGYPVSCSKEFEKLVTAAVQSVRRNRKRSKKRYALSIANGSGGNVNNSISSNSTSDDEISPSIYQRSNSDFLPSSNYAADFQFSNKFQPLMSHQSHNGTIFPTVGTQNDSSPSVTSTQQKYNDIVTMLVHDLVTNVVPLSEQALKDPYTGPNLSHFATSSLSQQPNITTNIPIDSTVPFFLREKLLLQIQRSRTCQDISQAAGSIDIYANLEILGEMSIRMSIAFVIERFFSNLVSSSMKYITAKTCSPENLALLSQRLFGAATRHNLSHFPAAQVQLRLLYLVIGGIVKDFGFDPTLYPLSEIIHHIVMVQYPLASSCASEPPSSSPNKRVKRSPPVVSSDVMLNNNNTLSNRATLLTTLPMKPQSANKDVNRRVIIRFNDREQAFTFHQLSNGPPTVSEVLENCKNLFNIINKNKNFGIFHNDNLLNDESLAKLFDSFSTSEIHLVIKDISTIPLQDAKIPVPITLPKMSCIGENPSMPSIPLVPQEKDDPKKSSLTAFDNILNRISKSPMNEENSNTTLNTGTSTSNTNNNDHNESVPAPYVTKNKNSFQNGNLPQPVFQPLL
Protocol: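 Universal 'all 10-mer' protein binding microarrays (Agilent AMADID 015681) probed with GST-tagged S. cerevisiae TFs (full-length or DBD) made by in vitro transcription/translation (PURExpress), about 100-200 nM. Bound TF was detected with fluorescent anti-GST. Each ungapped 8-mer (which stands for itself and its reverse complement) is scored by the PBM enrichment score (E-score), a modified Wilcoxon-Mann-Whitney statistic from -0.5 to +0.5, computed with the Universal PBM Analysis Suite. Scale: above 0.35 generally sequence-specific binding.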

Sequence	PBM E-score
CGCGCGAC	0.162
ATTCTGGG	-0.107
ATTGCTTG	-0.00443
GGTCGACC	0.32
AGGGTCGA	0.158
ATACTGTA	0.224
CAGGGTCG	0.025
TGACTCAA	0.468
ATTTTGGG	-0.177
GACTAAGA	0.0912
AATCACTC	0.115
CGGGAGAC	-0.0366
ACCTCACG	-0.0286
AAGTAGAC	-0.0556
AACCAATT	0.0547
CCAGACAC	-0.0651
ACTTGGCG	0.0405
CACCCGCA	-0.0465
CATTCAGC	-0.161
CGTCATTC	0.177
CTAGTTGA	0.202
GAAATTTA	-0.157
GATTCGCA	0.276
AACTCAGC	-0.023
ACTCGGAT	0.186

Sequence	PBM E-score
GCTCATAA	0.0821
GAGTCCGA	0.308
TCTGTTCA	0.151
ATCACCCA	0.223
GGCCAGGA	-0.105
GGCACATA	0.13
ACACACTG	0.163
CTGAATCA	0.402
CTCCAATC	0.0374
ACGATGCC	-0.257
ACGACTTA	-0.0824
GAGTCTCA	0.256
TCTACTCA	0.112
ACTACTAT	0.325
ATTCAGCG	-0.0101
CTGACTCC	0.47
AGGATGGC	0.124
AATGAGCC	-0.00477
GTGTGTTA	0.278
CAGCCAGG	0.0621
CATGAGCA	0.125
AGTCAGGA	0.355
AATCATGG	0.387
GACACAGC	0.129
AGTGACCG	-0.117

Sequence	PBM E-score
ACAGTCAT	0.318
ATGATTGG	0.178
CGGATTCA	0.0469
ACTATATC	0.198
CATCGATC	0.016
TACTCCGA	0.174
AACGAAGG	-0.252
ACCCACAT	0.271
TAGCCTGA	0.0109
ATATCTGC	0.104
CAGAGAGG	-0.086
AGCGGCTC	-0.0971
CAATCAAA	-0.008
CAGACTGC	0.00779
ATGTCATA	0.106
CATGTTGC	0.0935
ATGCTGGA	-0.001
CAGTCGCC	0.147
CACACAAA	0.124
ACACAGAC	0.25
GACTCCTC	0.4
AACTATTG	0.13
GTGACTGA	0.384
AGCCGTCA	-0.0405
AATGAGAC	-0.113

Sequence	PBM E-score
AGGTCGTA	0.107
CAAATCAA	0.0775
ATTGAGAC	0.18
GGTTGTGA	0.143
GATCAGGC	-0.00147
CTGATTCA	0.341
AACCCTCC	-0.129
CCCCACTC	0.128
ACTACCAA	0.163
CGAGATTA	0.0687
CGATACGA	-0.0911
GATGATCC	0.0747
CAGTCAAC	0.216
ATCGCAAT	0.157
ACCGCGGT	0.0486
CCCGCCCC	0.329
ACAGGCGC	-0.173
ATTAGCGA	0.142
CTGATGAC	0.19
GACTCCAC	0.346
ACACTGCA	0.0651
CTTGAGTC	0.333
GCTCATAC	-0.135
AGTCACAC	0.415
ATTATACG	0.303

Sequence	PBM E-score
CCGGACTC	0.303
ACTCATCC	0.412
CCGTGCCG	-0.00022
ACCGCGCT	0.0474
CATCCGAG	0.15
ACGTTGCA	-0.0853
CACTCAGA	0.12
ACCTTACT	-0.129
GATTCGCC	0.105
GTATATAC	0.0568
AGAGTCAC	0.43
ATGAATCG	0.214
ACCCATAG	0.0609
AATCATCA	0.374
AGGAACCT	-0.0548
CTGGTATC	0.0298
CCTGACAA	0.0179
CCCGCCGC	0.36
ATAATCAG	0.0967
ACTATGAT	0.351
CAATCATG	0.289
GACTACCA	0.306
CCCCCTAC	-0.185
ATGACGCG	0.162
CCGATCAC	0.0847

Sequence	PBM E-score
CACTCGTA	-0.0431
CATGATAA	0.108
GCAAGTCA	0.279
CGAGTCAC	0.467
CGGAGTAA	0.0314
GCTCATCA	0.109
AGGATGAC	0.112
ATCCATCC	0.156
AACCGCGA	0.278
AGGACTCG	0.167
CAGTGTGA	0.285
TACGCCAA	-0.241
CACTCATA	0.179
CGGTAGAC	-0.00049
CAGTTGCG	0.107
CTCAGACC	-0.00267
AACGTCAA	-0.269
AATCACCC	0.38
GGATTTGA	-0.0695
GCAATCAC	0.159
CCTGATGC	-0.0265
GATACATC	0.224
CCACCTCG	-0.085
ATAGTGTC	0.13
AGCACCAG	-0.0111

Sequence	PBM E-score
ATATTATC	0.0882
CCCCATGC	-0.0398
CCAATGAA	-0.18
AGCCATTG	0.172
AGAATACT	0.0167
GGCAGTGA	0.0755
CGTCAGCC	0.044
TATATTCA	0.0779
CGACTCTC	0.278
AATCCATT	0.113
AGCTGTAC	0.016
CGAAACCC	-0.0543
ATAGTCCC	0.0218
AATGAATC	0.23
ATATTATG	0.324
ACTGAGTC	0.454
CCGAGTCC	0.144
CTTAATCA	0.214
ATGAGTAC	0.347
CTAGCCTA	-0.153
CGTCATGC	0.0219
CGCAGTCA	0.363
